Assay results as given in the supplement of paper PMC10849652.
About 7,900 targets were measured; listed, in parts, are those with a hit and a random draw of the rest. About 0.6% of all pairs of compound and target were hits.

Key:
Experiment in all cases: log2 fold change, soluble protein after heating vs DMSO (PISA); higher = thermal stabilisation; K562 cells, 10 uM, 30 min; active = over 0.2 and 3.5 SD of the protein, either way, in both replicates (recomputed)
[1] = compound: NC(=O)c1cnc(N[C@@H]2CCCC[C@@H]2N)nc1Nc1cccc(-n2nccn2)c1
In short: (§1)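 Soluble protein was quantified by TMTpro 16plex LC-MS/MS after channel sums were equalised. It was obtained as the supernatant after 21,000xg for 90 min from pooled aliquots of K562 cells (2×10^6 cells/mL, 10 μM compound, 30 min) heated for 3 min across 48°C-58°C and extracted in PBS with 0.5% NP-40 at 4°C. Thermal stability values are relative to control samples and come from duplicates. They are given as log2 fold changes.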

[2] = compound: NC1(c2ccc(-c3nc4ccn5c(=O)[nH]nc5c4cc3-c3ccccc3)cc2)CCC1
In short: as §1

[3] = compound: NCC(=O)Nc1ccc(-n2nc(C(F)(F)F)cc2-c2ccc3c(ccc4ccccc43)c2)cc1
In short: as §1

vorinostat = compound: O=C(CCCCCCC(=O)Nc1ccccc1)NO [vorinostat]
In short: as §1

citarinostat = compound: O=C(CCCCCCNC(=O)c1cnc(N(c2ccccc2)c2ccccc2Cl)nc1)NO [citarinostat]
In short: as §1

silmitasertib = compound: O=C(O)c1ccc2c(c1)nc(Nc1cccc(Cl)c1)c1ccncc12 [silmitasertib]
In short: as §1

[4] = compound: O=C1NC(=O)C(c2cnc3ccccn23)=C1c1cn2c3c(cc(F)cc13)CN(C(=O)N1CCCCC1)CC2
In short: as §1

[5] = compound: c1cc(OCCN2CCCCC2)cc(-c2n[nH]c3ccc(-c4nnc[nH]4)cc23)c1
In short: as §1

entospletinib = compound: c1cn2cc(-c3ccc4cn[nH]c4c3)nc(Nc3ccc(N4CCOCC4)cc3)c2n1 [entospletinib]
In short: as §1

[6] = compound: NC(=O)Nc1cc(-c2cccc(F)c2)sc1C(=O)N[C@H]1CCCNC1
In short: as §1

entinostat = compound: Nc1ccccc1NC(=O)c1ccc(CNC(=O)OCc2cccnc2)cc1 [entinostat]
In short: as §1

Measured: log2 fold change

MFSD8 (UniProt Q8NHS3)
inactive: [1] 0.02 | [2] -0.115 | [3] -0.076 | vorinostat -0.008 | citarinostat -0.003 | silmitasertib 0.069 | [4] -0.007 | [5] -0.129 | entospletinib 0.053

JAK3 (UniProt P52333)
Sequence of UniProt P52333 (P52333 whole entry, looked up): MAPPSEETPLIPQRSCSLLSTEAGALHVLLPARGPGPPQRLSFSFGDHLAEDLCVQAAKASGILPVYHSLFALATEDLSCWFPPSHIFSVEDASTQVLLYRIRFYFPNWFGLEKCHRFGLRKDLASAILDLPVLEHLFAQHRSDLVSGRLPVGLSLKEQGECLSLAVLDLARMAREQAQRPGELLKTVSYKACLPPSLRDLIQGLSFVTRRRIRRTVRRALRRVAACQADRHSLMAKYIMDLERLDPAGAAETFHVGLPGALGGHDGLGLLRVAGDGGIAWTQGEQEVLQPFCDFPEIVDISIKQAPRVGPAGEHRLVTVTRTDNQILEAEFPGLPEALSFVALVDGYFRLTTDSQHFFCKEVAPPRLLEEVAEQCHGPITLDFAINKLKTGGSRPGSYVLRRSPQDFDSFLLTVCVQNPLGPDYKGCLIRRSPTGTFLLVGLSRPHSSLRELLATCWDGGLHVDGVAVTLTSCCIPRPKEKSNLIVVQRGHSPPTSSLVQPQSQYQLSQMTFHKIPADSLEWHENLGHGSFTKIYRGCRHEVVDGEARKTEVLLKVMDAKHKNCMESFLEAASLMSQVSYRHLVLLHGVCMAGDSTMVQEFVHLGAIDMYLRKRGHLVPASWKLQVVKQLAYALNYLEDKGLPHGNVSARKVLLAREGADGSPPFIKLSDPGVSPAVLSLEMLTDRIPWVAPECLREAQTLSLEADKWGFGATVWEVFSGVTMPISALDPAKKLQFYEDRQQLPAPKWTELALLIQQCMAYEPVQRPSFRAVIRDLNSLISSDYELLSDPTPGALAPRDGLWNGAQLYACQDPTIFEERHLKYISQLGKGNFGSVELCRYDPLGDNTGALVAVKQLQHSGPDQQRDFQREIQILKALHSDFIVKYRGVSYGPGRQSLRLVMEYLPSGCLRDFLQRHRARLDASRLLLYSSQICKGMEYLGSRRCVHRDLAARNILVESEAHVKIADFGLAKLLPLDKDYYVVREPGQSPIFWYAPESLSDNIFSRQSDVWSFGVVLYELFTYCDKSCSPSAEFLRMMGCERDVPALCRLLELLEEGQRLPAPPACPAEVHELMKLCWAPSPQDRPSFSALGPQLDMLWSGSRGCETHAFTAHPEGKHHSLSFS
inactive: [6] 0 | [2] -0.045 | [3] -0.102 | entinostat -0.019 | vorinostat -0.048 | silmitasertib -0.003 | [4] 0.002

LAPTM4B (UniProt Q86VI4)
Sequence of UniProt Q86VI4 (Q86VI4 whole entry, looked up): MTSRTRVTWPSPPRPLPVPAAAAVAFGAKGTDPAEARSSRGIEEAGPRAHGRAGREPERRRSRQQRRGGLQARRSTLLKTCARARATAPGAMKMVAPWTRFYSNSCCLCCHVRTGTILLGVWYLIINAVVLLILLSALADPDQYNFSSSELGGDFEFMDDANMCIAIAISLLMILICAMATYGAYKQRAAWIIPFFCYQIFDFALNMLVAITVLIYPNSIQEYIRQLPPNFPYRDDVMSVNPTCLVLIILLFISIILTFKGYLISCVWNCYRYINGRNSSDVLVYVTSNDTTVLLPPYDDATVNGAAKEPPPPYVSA
inactive: [6] -0.109 | [2] 0.116 | entinostat -0.126 | vorinostat -0.064 | citarinostat 0.092 | silmitasertib 0.025 | [5] -0.178 | entospletinib 0.049

LSR isoform 3 (UniProt Q86X29)
inactive: [6] -0.531 | [2] -0.327 | entinostat -0.134 | silmitasertib 0.062

MAPK11 (UniProt Q15759)
inactive: vorinostat 0.033

IKZF1 (UniProt R9R4D9)
inactive: vorinostat -0.181

MGRN1 isoform 2 (UniProt O60291)
inactive: [1] 0.11 | vorinostat -0.024

MAP4K4 isoform 6 (UniProt O95819)
Sequence of UniProt O95819 (O95819 whole entry, looked up): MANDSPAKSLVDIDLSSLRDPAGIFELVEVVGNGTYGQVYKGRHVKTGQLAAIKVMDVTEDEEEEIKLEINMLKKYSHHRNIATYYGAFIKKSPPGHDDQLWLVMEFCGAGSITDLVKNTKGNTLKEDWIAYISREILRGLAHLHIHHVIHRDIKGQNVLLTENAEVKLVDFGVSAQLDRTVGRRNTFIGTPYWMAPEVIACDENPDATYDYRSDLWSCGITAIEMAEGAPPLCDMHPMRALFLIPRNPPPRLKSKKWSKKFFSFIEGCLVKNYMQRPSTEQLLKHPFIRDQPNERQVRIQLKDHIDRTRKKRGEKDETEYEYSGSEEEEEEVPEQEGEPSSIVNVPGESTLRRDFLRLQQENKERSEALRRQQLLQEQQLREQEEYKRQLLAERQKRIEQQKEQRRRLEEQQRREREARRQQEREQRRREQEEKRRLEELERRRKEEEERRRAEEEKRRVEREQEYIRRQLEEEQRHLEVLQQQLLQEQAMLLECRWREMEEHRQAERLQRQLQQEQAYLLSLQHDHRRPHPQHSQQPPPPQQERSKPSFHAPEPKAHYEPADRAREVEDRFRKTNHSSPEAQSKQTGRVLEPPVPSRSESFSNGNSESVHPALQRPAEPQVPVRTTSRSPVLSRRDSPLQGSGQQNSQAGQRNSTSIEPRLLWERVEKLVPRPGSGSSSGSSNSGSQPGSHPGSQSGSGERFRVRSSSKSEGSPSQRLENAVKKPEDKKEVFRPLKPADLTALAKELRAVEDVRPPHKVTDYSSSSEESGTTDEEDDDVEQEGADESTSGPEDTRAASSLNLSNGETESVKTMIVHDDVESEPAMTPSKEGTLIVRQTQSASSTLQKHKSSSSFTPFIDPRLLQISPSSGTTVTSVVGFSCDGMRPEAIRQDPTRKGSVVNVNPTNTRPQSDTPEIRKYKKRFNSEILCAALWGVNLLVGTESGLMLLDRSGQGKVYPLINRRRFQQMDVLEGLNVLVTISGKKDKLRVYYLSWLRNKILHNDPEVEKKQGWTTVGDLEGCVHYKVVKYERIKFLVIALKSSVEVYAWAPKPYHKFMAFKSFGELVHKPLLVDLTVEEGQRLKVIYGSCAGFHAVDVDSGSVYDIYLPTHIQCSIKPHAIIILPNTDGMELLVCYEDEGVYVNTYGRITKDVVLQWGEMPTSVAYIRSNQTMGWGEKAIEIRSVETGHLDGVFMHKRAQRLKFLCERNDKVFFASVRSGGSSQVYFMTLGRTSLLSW
inactive: [6] 0.332 | [2] 0.009 | [3] 0.228 | entinostat 0.237 | citarinostat 0.114 | silmitasertib -0.202 | [5] 0.143 | entospletinib -0.103

KIZ (UniProt Q2M2Z5)
Sequence of UniProt Q2M2Z5 (Q2M2Z5 whole entry, looked up): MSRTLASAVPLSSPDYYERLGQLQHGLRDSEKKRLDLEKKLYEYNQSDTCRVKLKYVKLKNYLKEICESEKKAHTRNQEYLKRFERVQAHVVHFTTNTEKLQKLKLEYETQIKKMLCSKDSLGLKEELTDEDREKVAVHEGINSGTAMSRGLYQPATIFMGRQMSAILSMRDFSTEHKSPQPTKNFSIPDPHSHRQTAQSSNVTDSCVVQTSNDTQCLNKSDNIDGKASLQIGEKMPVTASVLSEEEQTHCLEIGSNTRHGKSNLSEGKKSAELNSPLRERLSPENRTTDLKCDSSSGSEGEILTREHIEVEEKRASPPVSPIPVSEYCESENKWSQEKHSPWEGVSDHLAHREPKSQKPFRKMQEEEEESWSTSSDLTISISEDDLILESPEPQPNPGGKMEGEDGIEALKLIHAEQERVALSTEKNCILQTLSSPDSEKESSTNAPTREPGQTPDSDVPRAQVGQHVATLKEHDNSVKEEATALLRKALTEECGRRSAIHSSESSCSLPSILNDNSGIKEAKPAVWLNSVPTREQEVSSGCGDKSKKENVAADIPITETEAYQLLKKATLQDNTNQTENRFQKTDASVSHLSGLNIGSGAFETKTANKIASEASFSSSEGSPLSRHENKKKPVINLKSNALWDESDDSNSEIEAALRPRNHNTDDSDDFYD
inactive: [1] -0.067 | vorinostat 0.137 | citarinostat -0.094 | [5] 0.045 | entospletinib -0.105

MCOLN3 (UniProt Q8TDD5)
Sequence of UniProt Q8TDD5 (Q8TDD5 whole entry, looked up): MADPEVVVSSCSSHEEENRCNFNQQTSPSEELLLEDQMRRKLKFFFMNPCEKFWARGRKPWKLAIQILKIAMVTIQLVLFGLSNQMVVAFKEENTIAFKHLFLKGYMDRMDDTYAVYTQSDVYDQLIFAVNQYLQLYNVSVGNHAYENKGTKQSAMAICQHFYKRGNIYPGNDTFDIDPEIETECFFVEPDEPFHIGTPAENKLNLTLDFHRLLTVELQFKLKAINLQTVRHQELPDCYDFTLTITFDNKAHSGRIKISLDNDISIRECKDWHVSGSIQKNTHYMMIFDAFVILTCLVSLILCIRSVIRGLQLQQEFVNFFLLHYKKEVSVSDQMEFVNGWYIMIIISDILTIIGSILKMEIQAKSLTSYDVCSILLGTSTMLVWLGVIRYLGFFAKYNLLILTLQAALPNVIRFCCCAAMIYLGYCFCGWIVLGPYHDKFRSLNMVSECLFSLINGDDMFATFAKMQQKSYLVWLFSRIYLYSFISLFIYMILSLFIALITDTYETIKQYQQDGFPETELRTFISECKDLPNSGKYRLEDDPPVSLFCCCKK
inactive: [2] -0.254 | vorinostat 0 | citarinostat 0.095 | silmitasertib 0.083 | [5] 0.159 | entospletinib -0.194

KXD1 (UniProt Q9BQD3)
Sequence of UniProt Q9BQD3 (Q9BQD3 whole entry, looked up): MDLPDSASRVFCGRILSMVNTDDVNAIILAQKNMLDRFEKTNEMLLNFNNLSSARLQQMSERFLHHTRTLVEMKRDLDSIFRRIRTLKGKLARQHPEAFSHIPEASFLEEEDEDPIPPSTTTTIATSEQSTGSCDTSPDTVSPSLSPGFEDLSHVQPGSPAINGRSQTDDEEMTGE
inactive: [1] -0.091 | [2] -0.237 | [3] -0.021 | vorinostat -0.046 | citarinostat 0.042 | silmitasertib -0.113 | [4] 0.131 | [5] -0.055 | entospletinib 0.016

MAP4K2 (UniProt Q12851)
Sequence of UniProt Q12851 (Q12851 whole entry, looked up): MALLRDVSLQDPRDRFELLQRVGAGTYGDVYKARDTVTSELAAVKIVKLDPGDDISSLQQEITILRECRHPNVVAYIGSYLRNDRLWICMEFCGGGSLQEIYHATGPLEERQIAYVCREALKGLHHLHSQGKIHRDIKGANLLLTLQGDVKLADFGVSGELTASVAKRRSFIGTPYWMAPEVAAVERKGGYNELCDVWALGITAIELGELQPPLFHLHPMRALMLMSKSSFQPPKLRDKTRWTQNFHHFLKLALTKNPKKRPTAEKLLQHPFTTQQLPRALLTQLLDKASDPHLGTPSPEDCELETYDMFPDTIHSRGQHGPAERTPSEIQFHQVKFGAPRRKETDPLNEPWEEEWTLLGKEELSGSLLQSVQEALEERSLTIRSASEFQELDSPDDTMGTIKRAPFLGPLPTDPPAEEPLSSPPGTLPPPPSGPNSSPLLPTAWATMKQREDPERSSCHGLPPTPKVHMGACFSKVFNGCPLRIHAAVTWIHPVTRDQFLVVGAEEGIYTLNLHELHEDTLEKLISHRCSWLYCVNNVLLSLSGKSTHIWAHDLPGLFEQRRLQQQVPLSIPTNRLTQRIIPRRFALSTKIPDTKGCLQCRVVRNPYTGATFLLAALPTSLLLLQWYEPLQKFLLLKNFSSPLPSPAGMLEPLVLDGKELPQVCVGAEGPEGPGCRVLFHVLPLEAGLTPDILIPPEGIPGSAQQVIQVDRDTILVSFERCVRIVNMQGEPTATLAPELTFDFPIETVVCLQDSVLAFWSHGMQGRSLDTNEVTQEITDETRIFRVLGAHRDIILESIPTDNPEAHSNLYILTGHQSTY
active: [6] 0.827
inactive: entinostat 0.145 | citarinostat 0.116 | [5] -0.22 | entospletinib 0.128
